Measured values as given in PubChem BioAssay (EPA / NIEHS).
The source made the active and inactive calls. Rule for the calls: active = hit-call score of the fitted dose curve at least 0.9, where 1 is the maximum; inactive = score below 0.9.

These molecules were tested on UDP glucuronosyltransferase (UGT1A6), UGT1A6 (gene 54578) (assay: LTEA_HepaRG_UGT1A6: Life Technologies and Expression Analysis (LTEA) Assay for UDP glucuronosyltransferase (UGT1A6) using HepaRG (AID 2283539)). Details: mRNA level, 48 h; actives raise or lower the signal.
Method: LTEA_HepaRG is a cell based, multiplexed-readout assay that uses HepaRG, a human liver cell line, with measurements taken at 48 hours after chemical dosing on a 96-well plate.LTEA_HepaRG_UGT1A6 is one of 102 assay component(s) measured in the LTEA HepaRG cell culture assay. It is a marker of NR mediated metabolism.Data from the assay component LTEA_HepaRG_UGT1A6 was analyzed into 1 endpoint. This assay endpoint, LTEA_HepaRG_UGT1A6, was analyzed with bidirectional fitting relative to DMSO as the negative control and baseline of activity. Using a type of inducible reporter, measures of mRNA induction for gain or loss-of-signal activity can be used to understand regulation of transcription factor activity. To generalize the intended target to other relatable targets, this assay endpoint is annotated to the transferase intended target family, where the subfamily is glucuronosyltransferase.
A total of 1060 chemcials from the ToxCast library were tested in eight-point concentration-response experiments. Cell culture and cytotoxicity assays were conducted at Thermo Fisher Scientific's Custom Services facility (Madison, WI). A single lot of human HepaRG cells (Thermo Fisher Scientific, Frederick, MD) was used for the cell culture experiments. 96-well format collagen type I coated plates of human HepaRG cells were prepared using established methods. Briefly, cryopreserved HepaRG cells were thawed, plated at a density of approximately 100,000 cells/well in HepaRG Thaw, Plate, and General Purpose media (HPRG770, Thermo Fisher Scientific), and incubated for 48 hours. 0.5% DMSO was selected as vehicle control to balance the requisite need of DMSO in HepaRG cultures to maintain differentiation (for example, baseline metabolism, proportions of hepatocytes vs. cholangiocytes), while enabling further hepatic receptor pathway activation (for example, PXR and CAR) in response to chemical exposure. 48 hours after plating, the culture medium was replaced with HepaRG Serum-Free Incudtion Media. Cells were exposed to each test chemical in duplicate and maintained in CO2 incubators for another 48 hours. Chemical plates were thawed to room temperature and 200x concentrations of treatment groups were prepared. 8-point conentration-reponse curves were made with the highest exposure at 100 uM, followed by half-log dilutions, all in 0.5% DMSO. Each test plate contained variouse controls, induction positive controls (1mM phenobarbital), cytotoxicity positive controls ([…] aflatoxin B1), vehicle controls (0.5% DMSO), and total lysis controls (0.5% DMSO). Cell morphology images were taken using an Essen IncuCyte FLR automated microscope, with six 96-well plates imaged in about 24 minutes. Images were captured and exported and JPEG files. Spent culture media was transfered to black-well plates for the LDH assay, and remaining media was sorted at -80 C for later use. Cells were treated with RLT buffer and frozen until shipped for gene expression analysis. Total RNA was isolated from the cell suspension in 75 uL of Buffer RLT (Qiagen, Germantown, MD 20874) by Quintiles/Expression Analysis (Durham, NC) using a custom isolation procedure. Total RNA from each plate well was transferred to a preamplification plate. Fluidigm's 96.96 Dynamic ArrayTM (Fluidigm, Amsterdam, the Netherlands) technology was used for gene expression analyses by quantitative reverse transcription polymerase chain reaction (qRT-PCR, performed by Quintiles/Expression Analysis, Durham, NC)89. Standard TaqManTM Assays (Applied Biosystems/ThermoFisher Scientific, Foster City, CA) were used to assess the expression of 93 genes selected based on their selectivity and sensitivity to important hepatic receptors known to be modulated by environmental chemicals; importance in human hepatocyte functionality; and hepatotoxicity. […]

SMILES | outcome | AC50
CCOC(=O)C(C)(C)Oc1ccc(Cl)cc1 | inactive | 
NCC1(Cc2noc(=O)[nH]2)CCCCC1 |  | 0.226 µM (active)
COC(=O)c1ccc(O)cc1 | inactive | 
NS(=O)(=O)c1cc2c(cc1Cl)NCNS2(=O)=O | inactive | 
O=c1c(O)c(-c2ccc(O)c(O)c2)oc2cc(O)cc(O)c12 | inactive | 
CC1=C(/C=C/C(C)=C/C=C/C(C)=C/CO)C(C)(C)CCC1 | inactive | 
COc1cc(C=O)ccc1O | inactive | 
CN1CCN(Cc2cc(-c3ccc4[nH]c(=O)oc4c3)co2)[C@@H](c2ccc(F)cc2)C1 | inactive | 
CCCCCCC(=O)OCC | inactive | 
CC1(C)NC(=O)NC1=O | inactive | 
Cc1ccc(Cl)cc1 | inactive | 
C[C@]12C=CC(=O)C=C1CC[C@@H]1[C@@H]2C(=O)C[C@@]2(C)[C@H]1CC[C@]2(O)C(=O)CO | inactive | 
CC(C)c1ccc(C(=O)N=C(N)N)cc1S(C)(=O)=O | inactive | 
C=CCc1ccc(O)c(OC)c1 | inactive | 
c1cc(-c2ccncc2)ccn1 | inactive | 
Cc1cccc(Nc2cc(Cl)nc(SCC(=O)O)n2)c1C | inactive | 
Cc1nc(-c2ccc3c(c2)CCN(CCC2CCC(NC(=O)/C=C/c4ccc(F)cc4)CC2)CC3)no1 (stereo not given) | inactive | 
C[Si]1(C)O[Si](C)(C)O[Si](C)(C)O[Si](C)(C)O1 | inactive | 
CC(=O)OC/C=C(\C)CCC=C(C)C | inactive | 
Cc1ccccc1Cl | inactive | 

SMILES | outcome | AC50
CCCCCCCCCCCCCCCCCC(=O)O | inactive | 
CNC(=O)[C@H]1O[C@@H](n2cnc3c(NCc4cc(Cl)ccc4OCc4cc(C)no4)ncnc32)[C@H](O)[C@@H]1N | inactive | 
Oc1ccc2ccccc2c1N=Nc1ccccc1 | inactive | 
Cc1nc(C)nc(N2C[C@@H](C)N(c3ccnc([C@@H](C)O)n3)[C@@H](C)C2)n1 | inactive | 
CCCCOC(=O)CCCCCCCCC(=O)OCCCC | inactive | 
CCCCCCOCCO | inactive | 
CC(=O)Oc1ccccc1C(=O)O | inactive | 
C=CCOC(=O)c1ccccc1C(=O)OCC=C | inactive | 
O=C(O)Cc1ccccc1Nc1c(Cl)cccc1Cl | inactive | 
CN[C@H]1CC[C@@H](c2ccc(Cl)c(Cl)c2)c2ccc(S(N)(=O)=O)cc21 |  | 74.2 µM (active)
CCc1c(C(=O)NN2CCCCC2)nn(-c2ccc(Cl)cc2Cl)c1-c1ccc(Br)cc1 |  | 73.6 µM (active)
CC(=O)OCCOCCOCCOC(C)=O | inactive | 
CCNc1cccc(C)c1 | inactive | 
Clc1cc(Cl)c(Cl)cc1Cl | inactive | 
NC(=O)Cn1c(=O)cc(CCN2CCN(c3nccc4sccc34)CC2)c2ccc(F)cc21 |  | 34.6 µM (active)
CCCCCCCCCCCC(=O)OC | inactive | 
O=c1[nH]cc(F)c(=O)[nH]1 | inactive | 
CCOc1ccc2c(c1)C(C)=CC(C)(C)N2 | inactive | 
O=C(OCCCCCOC(=O)c1ccccc1)c1ccccc1 | inactive | 
CCCCN(CCCC)CCCC | inactive | 
